Shiga inhibitor = A qHTS for Small Molecule Inhibitors of Shiga Toxin. inhibition, % at 38.7 µM. Vero cells, Shiga toxin protein synthesis inhibition reporter. 290,000 compounds, 9.2% hits; in the data active means inhibition mostly above about 28%, no sharp cut-off; inactive means mostly below about 43%; further: 0% is about no effect
Cycloheximide cs = Cycloheximide Counterscreen for Small Molecule Inhibitors of Shiga Toxin; max response, %; AID 2314, 2010; cell reporter, cycloheximide protein synthesis inhibition counterscreen; 300,000 compounds, 12% hits; in the data active means max response mostly above about 13%, no sharp cut-off; inactive means mostly below about 14%; further: read at 38.3 µM for the half of the compounds with a filed dose; 0% is about no effect
SARS PLpro yeast = qHTS of Yeast-based Assay for SARS-CoV PLP | 330,000 compounds, 0.19% hits | AID 485353, 2010 | Potency, µM (top dose mostly 32.9 µM), inactives show top-dose activity, positive = growth rescue, actives largely listed as activators | S. cerevisiae expressing SARS-CoV PLpro, growth rescue; further: potency means the concentration at half of the fitted maximal effect; 0% is about no effect; nearly all actives have a fitted effect of over 55% in size
NS1 function inh = qHTS Assay for Inhibitors of Influenza NS1 Protein Function; Potency, µM (doses to about 46.1 µM), for the others: at the top dose activity, positive = more growth; 270,000 compounds, 0.4% hits; further: potency means the concentration at half of the fitted maximal effect; actives are rising curves; nearly all actives have a fitted effect of over 50% in size
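Compounds were scored for reversing the slow growth caused by influenza A NS1 in S. cerevisiae, measured by optical density at 600 nm. Assay medium contained 2% galactose at pH 6.0; NS1-free yeast of the same strain were the positive control.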
* hit, by the source's call; i = inactive; ? = inconclusive; . = no result given; [ ] = remark or other dose. Compounds with a hit are over-represented: about 12% of the library has one in this group of screens. Unless noted, the call rests on the fitted dose curve.

SMILES	Shiga inhibitor	Cycloheximide cs	SARS PLpro yeast	NS1 function inh
CCOC(=O)c1nc(S(C)(=O)=O)ncc1Cl	25	26*	-23%	-41%
CC(C)(C)c1nnc(NC(=O)COc2ccc3c(c2)OCO3)s1	.	.	-2%	.
CCOc1ccc(C2/C(=C(/O)c3ccc(S(=O)(=O)N4CCCCC4)cc3)C(=O)C(=O)N2CCCOC)cc1OC (stereo not given)	-11	-2	-3%	10%
Cc1cn([C@H](C(=O)NCCCCCCCCCCC(=O)N2CCNCC2)[C@@H](C)O)nn1	.	.	1%	.
COc1cccc(N2CCN(CC(=O)Nc3ccc(S(=O)(=O)N4CCCCCC4)cc3)CC2)c1	.	.	0%	.
COc1ccc(CN2CCn3ncc(C(=O)Nc4ccccc4)c3C2=O)cc1	52*	32*	0%	12%
CSc1ccc(CC(=O)N2CCC(n3nccc3NC(=O)C3CC3)CC2)cc1	75*	45*	-1%	-4%
COc1cc(/C=N/n2cnnc2)ccc1OCc1ccccc1	22	22*	-9%	-37%
Cc1ccc(NC(=O)CSc2nc3sc(C)cc3c(=O)n2C)cc1	-14	-3	-1%	-38%
NS(=O)(=O)c1ccc2nc(NC(=O)Nc3ccc(F)cc3)sc2c1	54*	46*	4%	14%
CCCCOc1ncnc2c1[nH]c1ccc(C)cc12	106*	43*	-1%	-7%
CCCCC1CCC(C(=O)Nc2ccccc2N2CCOCC2)CC1 (stereo not given)	.	.	-2%	.
CCCc1nc2ccccc2c(=O)n1N	-4	-3	11%	3%
O=C(CNc1ccc2c(c1)OCO2)N/N=C\c1cn(Cc2ccc(F)cc2)c2ccccc12	14	8	-7%	13µM*
CCn1c(=O)c(C(=O)NNC(=O)c2ccccc2)c(O)c2ccccc21	2	7	-7%	-68%
Cc1ccc(CNc2nc(Cl)c(C#N)s2)cc1	62*	28*	1%	1%
CCCCC[C@H]1CN(Cc2ccc(OC)cc2)C(=O)[C@@H]1CC(=O)NCc1ccccc1	-11	1	-3%	-46%
C=CCn1cccc(C(=O)Nc2ccc(F)cc2)c1=O	63*	39*	1%	-4%
Fc1ccc(COc2cccc3cccnc23)cc1	91*	41*	-1%	-5%
CSC(=CC(=O)c1ccc(F)cc1)SC	18	26*	-3%	-37%
C(=N\Nc1nc(Nc2ccccc2)nc(Nc2ccccc2)n1)/c1ccncc1	-9	-2	0%	3%
COCc1cc(CNC(=O)C2CCC(=O)N(Cc3ccccc3OC)C2)[nH]n1 (stereo not given)	2	-2	-2%	3%
O=C(NC(=S)NCc1cccnc1)c1cc(Br)ccc1Cl	17	-1	5%	15%
CC(NC(=O)COc1ccccc1)C(=O)NCc1ccccc1Cl (stereo not given)	.	.	3%	.
O=[N+]([O-])c1cccc(N/N=C/c2cc([N+](=O)[O-])ccc2O)c1	49*	28*	-16%	.
SMILES	Shiga inhibitor	Cycloheximide cs	SARS PLpro yeast	NS1 function inh
O=C(CCSCc1ccccc1Cl)NC1CCCCC1	95*	37*	0%	.
CC[C@H](CN(C)C)C(=O)c1ccco1	.	.	.	-4%
O=C(/C=C/Sc1ccccc1)c1ccccc1	182*	140*	-25%	-33%
CCn1c(C)cc(/C=C2\C(=O)NC(=O)N(c3ccccc3C)C2=O)c1C	-10	-1	1%	4%
O=S(=O)(C/C(=C/CO)S(=O)(=O)c1ccccc1)c1ccccc1	41	26*	5%	14%
COCCn1c(C)cc(C(=O)COC(=O)CNC(=O)c2ccccc2)c1C	99*	61*	17%	2%
O=C(Cc1ccccc1)N/N=C/c1ccc2c(c1)OCO2	72*	34*	5%	.
C/C(=N\Nc1ccc(Cl)c(C(=O)O)c1)c1cccc([N+](=O)[O-])c1	159*	80*	-2%	0%
C#Cc1cccc(NC(=O)C2CCN(C(C)=O)CC2)c1	-6	-1	1%	3%
C=CCC(=O)N1CCCC(CNC(=O)c2ccc(-c3ccccc3)cc2)C1 (stereo not given)	11	9	-1%	-2%
Nc1ccc2nc3c(c(Cl)c2c1)CCCC3	28	29*	8%	-8%
COc1cc(OC)cc(C(=O)NCC(=O)OCC(=O)c2cc(C)n(Cc3ccco3)c2C)c1	24	-1	1%	4%
N=c1oc2ccccc2cc1C(=O)Nc1ccccc1	116*	46*	-1%	-1%
O=C(NC(=S)NCC1CCCO1)C(c1ccccc1)c1ccccc1 (stereo not given)	-3	-4	-6%	18%
CCc1nc2ccccc2n1CCc1ccccc1	-2	-2	16%	.
CCCCn1c(C)cc2c(c1=O)C1O[C@](c3ccsc3)(Cc3cc(OC)c(OC)cc31)O2	i	6	1%[6.58 µM]	17%
CCN(CC)CCNC(=O)c1ccc(CS(=O)(=O)c2ccc(Br)cc2)o1	-13	-3	-4%	3%
O=C(Cn1cnc2c(oc3ccccc32)c1=O)N1CCCC1	64*	32*	-1%	.
CCOc1cc(C2NN=C(c3ccccc3)S2)ccc1OCc1ccc(F)cc1 (stereo not given)	112*	43*	0%	-13%
Cc1ccc(O)c(NC(=O)c2ccco2)c1	56*	36*	-11%	-41%
Cc1ccc(N(CC(=O)NC(C)C)C(=O)CCC(=O)Nc2nccs2)c(C)c1	-2	28*	0%	3%
COc1ccc2oc(-c3ccccc3)c(C(=O)O)c2c1	8	-6	-4%	-49%
C/C(=N\Nc1cc(C(F)(F)F)ccc1Cl)c1ccccc1O	13	4	11%	-9%
Cc1ccc(NC(=O)CN(C)C(=O)C(C)N2CCN(Cc3ccccc3C)CC2)cc1 (stereo not given)	.	.	-1%	.
CC(=O)c1ccc(-c2ccc(C(=O)NC3CCCCCC3)o2)cc1	41*	28*	0%	.
SMILES	Shiga inhibitor	Cycloheximide cs	SARS PLpro yeast	NS1 function inh
CCN(CC(=O)Nc1ccc(OC)cc1)CC(=O)Nc1ccc2c(c1)OCO2	.	.	-4%	.
O=[N+]([O-])c1cc(Cl)ccc1-c1nc(-c2ccccc2)no1	62*	58*	13%	13%
O=C1C(Cl)=C(NC2CCCCC2)C(=O)N1c1ccc(Cl)cc1	53*	25*	-4%	0%
O=C(C1CCC1)N1CCN(c2ccc(Cl)cc2)CC1	14	12*	-8%	-17%
COc1ccc(Cl)cc1C(=O)NNC(=O)c1ccc(F)c(S(=O)(=O)N2CCOCC2)c1	.	.	-4%	.
c1ccc2c(c1)oc1c(NCc3ccc4c(c3)OCO4)ncnc12	-12	-2	1%	-19%
CC1CCCC(C)N1C(=O)COC(=O)CNC(=O)c1ccccc1 (stereo not given)	.	.	-7%	.
CCCc1cc(C(=O)NC(C)C2CCCO2)cs1 (stereo not given)	71*	40*	-2%	2%
NC(=O)c1cccnc1Nc1cccc([N+](=O)[O-])c1	84*	48*	-2%	-4%
CCCc1nnc2n1N=C(c1ccc(OC)c(OC)c1)CS2	11	-3	-13%	0%
CCOC(=O)CNC(=O)c1sc(NC(=O)c2cccc(F)c2)nc1C	66*	26*	11%	5%
COCCNC(=O)C(=O)N/N=C(\C)CC(=O)Nc1cccc(C(F)(F)F)c1	20	13	0%	-3%
O=[N+]([O-])c1cc(/C=N/O)ccc1Oc1ccccc1Cl	50*	53*	-2%	-36%
O=C(Nc1scc(-c2ccccc2)c1C(=O)O)c1ccc(F)cc1	20*	24*	?	-74%
CCN=C1SC(C(=O)Nc2ccc(OC)cc2)CC(=O)N1CC (stereo not given)	-5	0	2%	.
O=C(COc1ccc(Cl)cc1)OCc1csc(Nc2ccccc2)n1	18	10	-30%	-56%
